Test results reported in PubChem BioAssay AID1159580 (chemical genetic matrix, 2015).
The campaign covered roughly 5,500 compounds. About 2,000 (36%) were called active. About 18% were inconclusive and are not listed. No stated cut-off is given here; in the data, active means normalized growth mostly below about 0.91 (no sharp cut-off); inconclusive means no clear call, values can overlap the other calls; inactive means mostly above about 0.92. The list shows a part of the results.

Assay: chemical genetic growth profiling, strain panel (AID 1159580);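 further: tested at 20 µM; growth read once vehicle control cultures reached saturation at 30 °C; 1 = growth at the plate median or of vehicle wells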
Settings: growth OD

Measured: normalized growth

CCOc1ccc(Cc2nccc3cc(OCC)c(OCC)cc23)cc1OCC
inactive: S. cerevisiae deletion strains, locus YJR075W, strain HOC1, stronger effect = lower value 0.92 | S. cerevisiae deletion strains, locus YKL009W, strain mrt4, stronger effect = lower value 0.969 | S. cerevisiae deletion strains, locus YKL068W, stronger effect = lower value 0.986 | S. cerevisiae deletion strains, locus YKL085W, strain MDH1 (second series), stronger effect = lower value 0.985 | S. cerevisiae deletion strains, locus YKL085W, strain MDH1, stronger effect = lower value 0.985 | S. cerevisiae deletion strains, locus YKL160W, strain elf1, stronger effect = lower value 0.98 | S. cerevisiae deletion strains, locus YKL190W, strain CNB1, stronger effect = lower value 0.98 | S. cerevisiae deletion strains, locus YKR026C, strain gcn3, stronger effect = lower value 0.975 | S. cerevisiae deletion strains, locus YKR091W, strain srl3, stronger effect = lower value 0.979 | S. cerevisiae deletion strains, locus YLL001W, strain dnm1, stronger effect = lower value 0.96 | S. cerevisiae deletion strains, locus YLL026W, stronger effect = lower value 0.984 | S. cerevisiae deletion strains, locus YLL041C, strain sdh2, stronger effect = lower value 0.975 | S. cerevisiae deletion strains, locus YLR027C, strain aat2, stronger effect = lower value 0.97 | S. cerevisiae deletion strains, locus YLR039C, strain RIC1, stronger effect = lower value 0.878 | S. cerevisiae deletion strains, locus YLR058C, strain SHM2, stronger effect = lower value 0.949 | S. cerevisiae deletion strains, locus YLR102C, strain apc9, stronger effect = lower value 0.978 | S. cerevisiae deletion strains, locus YLR113W, strain HOG1, stronger effect = lower value 1.02 | S. cerevisiae deletion strains, locus YLR221C, strain rsa3, stronger effect = lower value 0.982 | S. cerevisiae deletion strains, locus YLR258W, strain gsy2, stronger effect = lower value 0.968 | S. cerevisiae deletion strains, locus YLR262C, strain YPT6 (second series), stronger effect = lower value 0.871 | S. cerevisiae deletion strains, locus YLR262C, strain YPT6, stronger effect = lower value 0.861 | S. cerevisiae deletion strains, locus YLR320W, strain mms22, stronger effect = lower value 0.949 | S. cerevisiae deletion strains, locus YLR330W, strain CHS5, stronger effect = lower value 0.979 | S. cerevisiae deletion strains, locus YLR342W, strain FKS1 (second series), stronger effect = lower value 0.901 | S. cerevisiae deletion strains, locus YLR342W, strain FKS1, stronger effect = lower value 0.963 | S. cerevisiae deletion strains, locus YLR357W, strain rsc2, stronger effect = lower value 0.899 | S. cerevisiae deletion strains, locus YLR370C, strain arc18, stronger effect = lower value 0.977 | S. cerevisiae deletion strains, locus YLR371W, strain rom2, stronger effect = lower value 0.966 | S. cerevisiae deletion strains, locus YLR384C, strain iki3, stronger effect = lower value 0.989 | S. cerevisiae deletion strains, locus YML016C, strain PPZ1, stronger effect = lower value 0.973 | S. cerevisiae deletion strains, locus YML032C, strain rad52, stronger effect = lower value 0.943 | S. cerevisiae deletion strains, locus YML120C, strain ndi1, stronger effect = lower value 0.965 | S. cerevisiae deletion strains, locus YML124C, strain tub3, stronger effect = lower value 0.979 | S. cerevisiae deletion strains, locus YMR058W, strain fet3, stronger effect = lower value 0.967 | S. cerevisiae deletion strains, locus YMR078C, strain ctf18, stronger effect = lower value 0.957 | S. cerevisiae deletion strains, locus YMR125W, strain sto1, stronger effect = lower value 1.01 | S. cerevisiae deletion strains, locus YMR129W, stronger effect = lower value 0.984 | S. cerevisiae deletion strains, locus YMR205C, strain PFK2, stronger effect = lower value 0.938 | S. cerevisiae deletion strains, locus YMR223W, strain ubp8, stronger effect = lower value 0.971 | S. cerevisiae deletion strains, locus YMR231W, strain pep5, stronger effect = lower value 0.979 | S. cerevisiae deletion strains, locus YMR307W, strain GAS1, stronger effect = lower value 0.769 | S. cerevisiae deletion strains, locus YNL067W, strain RPL9B, stronger effect = lower value 0.935 | S. cerevisiae deletion strains, locus YNL071W, strain lat1, stronger effect = lower value 0.985 | S. cerevisiae deletion strains, locus YNL128W, strain TEP1, stronger effect = lower value 0.967 | S. cerevisiae deletion strains, locus YNL153C, strain GIM3, stronger effect = lower value 0.961 | S. cerevisiae deletion strains, locus YNL183C, strain NPR1, stronger effect = lower value 0.899 | S. cerevisiae deletion strains, locus YNL209W, strain ssb2, stronger effect = lower value 0.98 | S. cerevisiae deletion strains, locus YNL233W, strain BNI4, stronger effect = lower value 0.917 | S. cerevisiae deletion strains, locus YNL248C, strain rpa49, stronger effect = lower value 0.942 | S. cerevisiae deletion strains, locus YNL250W, strain rad50, stronger effect = lower value 0.98 | S. cerevisiae deletion strains, locus YNL271C, strain bni1, stronger effect = lower value 0.979 | S. cerevisiae deletion strains, locus YNL298W, strain CLA4, stronger effect = lower value 0.993 | S. cerevisiae deletion strains, locus YNL322C, strain KRE1 (second series), stronger effect = lower value 0.982 | S. cerevisiae deletion strains, locus YNL322C, strain KRE1, stronger effect = lower value 0.986 | S. cerevisiae deletion strains, locus YNR049C, strain mso1, stronger effect = lower value 0.965 | S. cerevisiae deletion strains, locus YNR052C, strain pop2, stronger effect = lower value 0.974 | S. cerevisiae deletion strains, locus YOL006C, strain TOP1, stronger effect = lower value 0.771 | S. cerevisiae deletion strains, locus YOL012C, strain htz1 1.53 | S. cerevisiae deletion strains, locus YOL147C, strain pex11, stronger effect = lower value 0.969 | S. cerevisiae deletion strains, locus YOR001W, strain rrp6, stronger effect = lower value 0.966 | S. cerevisiae deletion strains, locus YOR061W, strain CKA2, stronger effect = lower value 0.978 | S. cerevisiae deletion strains, locus YOR069W, strain VPS5, stronger effect = lower value 0.98 | S. cerevisiae deletion strains, locus YOR070C, strain gyp1, stronger effect = lower value 0.976 | S. cerevisiae deletion strains, locus YOR080W, strain dia2, stronger effect = lower value 0.977 | S. cerevisiae deletion strains, locus YOR083W, strain WHI5, stronger effect = lower value 0.95 | S. cerevisiae deletion strains, locus YOR106W, strain vam3, stronger effect = lower value 0.928 | S. cerevisiae deletion strains, locus YOR136W, strain idh2, stronger effect = lower value 0.974 | S. cerevisiae deletion strains, locus YOR144C, strain elg1, stronger effect = lower value 0.974 | S. cerevisiae deletion strains, locus YOR184W, strain ser1, stronger effect = lower value 0.899 | S. cerevisiae deletion strains, locus YOR231W, strain MKK1, stronger effect = lower value 0.978 | S. cerevisiae deletion strains, locus YOR265W, strain rbl2, stronger effect = lower value 0.993 | S. cerevisiae deletion strains, locus YOR270C, strain vph1, stronger effect = lower value 0.849 | S. cerevisiae deletion strains, locus YOR290C, strain snf2, stronger effect = lower value 0.974 | S. cerevisiae deletion strains, locus YOR316C, strain cot1, stronger effect = lower value 0.967 | S. cerevisiae deletion strains, locus YPL051W, strain arl3, stronger effect = lower value 0.948 | S. cerevisiae deletion strains, locus YPL055C, strain LGE1, stronger effect = lower value 0.906 | S. cerevisiae deletion strains, locus YPL078C, strain atp4, stronger effect = lower value 0.962 | S. cerevisiae deletion strains, locus YPL106C, strain sse1, stronger effect = lower value 0.999 | S. cerevisiae deletion strains, locus YPL240C, strain hsp82, stronger effect = lower value 0.991 | S. cerevisiae deletion strains, locus YPL241C, strain CIN2, stronger effect = lower value 0.984 | S. cerevisiae deletion strains, locus YPL256C, strain CLN2, stronger effect = lower value 0.963 | S. cerevisiae deletion strains, locus YPR119W, strain clb2, stronger effect = lower value 0.964 | S. cerevisiae deletion strains, locus YPR141C, strain kar3, stronger effect = lower value 0.974 | S. cerevisiae deletion strains, locus YPR167C, strain met16, stronger effect = lower value 0.97 | S. cerevisiae deletion strains, strain wtn01, stronger effect = lower value 0.924 | S. cerevisiae strains, strain wild type, stronger effect = lower value 0.961
active: S. cerevisiae deletion strains, locus YKR001C, strain vps1, stronger effect = lower value 0.88 | S. cerevisiae deletion strains, locus YLR268W, strain sec22, stronger effect = lower value 0.873 | S. cerevisiae deletion strains, locus YLR418C, strain cdc73, stronger effect = lower value 0.772 | S. cerevisiae deletion strains, locus YNL307C, strain MCK1, stronger effect = lower value 0.875 | S. cerevisiae deletion strains, locus YPR163C, strain tif3, stronger effect = lower value 0.898
